In one assay the target is Albumin (Bos taurus) (UniProt P02769). As to the kind of experiment: bovine serum albumin binders on microarray, profiling panel, artefact control for SMM control protein annotation, biochemical, small-molecule microarray, Alexa647 label, 635/667 nm fluorescence (AID 1118).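 Also: score merges 667 nm emission intensity and signal-to-noise per printed compound spot.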 Conditions: BSA-A647 binding, fluorescence 635 nm, higher = more signal.
A short description of assay [1]: small-molecule microarray binders of probe aXIP, primary screen, biochemical, NeuroSMM set, 635/667 nm fluorescence (AID 1119).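 Also: probe is the protein aXip251-270 applied at 1 µg/mL to compound-printed slides; binding of probe to printed compounds measured as 667 nm fluorescence plus signal to noise.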 Conditions: higher = more signal, called active from +8 up or from −8 down.
Assay [2] can be described thus: small-molecule binders of probe aNOTCH3, primary screen, biochemical, small-molecule microarray, 635/667 nm fluorescence (AID 1120).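 Also: probe is a biotin-tagged antibody raised against NOTCH3 rather than NOTCH3 protein; score merges spot fluorescence near 667 nm with spot signal to noise.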 Conditions: higher = more signal.
A short description of assay [3]: small-molecule binders of probe aNOTCH2, primary screen, biochemical, small-molecule microarray, 635/667 nm fluorescence (AID 1121).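 Also: score merges feature fluorescence read at 667 nm with its signal to noise.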 Particulars: higher = more signal.
Assay [4] has as its target Carbonic anhydrase 2 (Homo sapiens) (UniProt P00918). Description: CAII small-molecule binders, profiling panel, biochemical, small-molecule microarray, Alexa647-labelled CAII (AID 1122). Conditions: CAII-A647 binding fluorescence, higher = more signal.
Assay [5] is described as follows: COS7 lysate on small-molecule microarray, probe aHis, 635 nm (AID 1123).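 Also: z-score combines 667nm fluorescence intensity with signal-to-noise per printed compound spot.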 Particulars: COS7 cell lysate, fluorescence, higher = more signal.
A short description of assay [6]: compound binding in COS7 lysate, probe aLAP1, primary screen, cell lysate, small-molecule microarray (AID 1124).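 Also: lysate comes from COS7 cells expressing LAP1 and is applied at 0.3 µg/mL; score merges spot fluorescence near 667 nm with signal-to-noise over triplicate slides.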 Particulars: probe aLAP1, fluorescence, higher = more signal.
Another assay has as its system Sam68 (KHDRBS1). As to the kind of experiment: Sam68 small-molecule binders, primary screen, biochemical, small-molecule microarray, 635 nm fluorescence (AID 1125).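 Also: score merges 667 nm channel intensity with signal to noise over triplicate slides.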 Conditions: small-molecule microarray binding, higher = more signal.
Assay [7] has as its system Chordin-like protein 2 (CHRDL2). As to the kind of experiment: CHRDL2 small-molecule binders, primary screen, biochemical, small-molecule microarray, 635 nm fluorescence (AID 1126).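 Also: printed compound slides probed with Chrdl2 protein at 4 µg/mL for 1 h at 4 C; score merges 667 nm emission intensity with signal to noise over three replicate slides.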 Particulars: small-molecule microarray binding, fluorescence 635 nm; higher = more signal.
For assay [8], the target named is Concanavalin-A (Canavalia ensiformis) (UniProt P02866). As to the kind of experiment: ConA small-molecule binders, primary screen, artefact control for SMM control protein annotation, biochemical, small-molecule microarray, Alexa647 label, 635 nm (AID 1127).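 Also: z combines 667 nm emission intensity with signal-to-noise across three replicate slides.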 Particulars: ConA-A647 binding fluorescence, higher = more signal.
Sequence of Concanavalin-A (Canavalia ensiformis) (P02866 whole entry, looked up): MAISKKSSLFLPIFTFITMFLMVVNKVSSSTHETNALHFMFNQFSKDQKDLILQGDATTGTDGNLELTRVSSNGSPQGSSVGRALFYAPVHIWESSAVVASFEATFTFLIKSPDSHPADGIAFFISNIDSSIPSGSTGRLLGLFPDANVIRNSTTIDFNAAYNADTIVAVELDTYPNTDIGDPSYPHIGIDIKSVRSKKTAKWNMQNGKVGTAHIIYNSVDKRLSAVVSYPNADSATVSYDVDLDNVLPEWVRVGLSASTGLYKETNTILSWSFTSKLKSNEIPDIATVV

Active and inactive are the calls of the source.

Sequence of Albumin (Bos taurus) (P02769 whole entry, looked up): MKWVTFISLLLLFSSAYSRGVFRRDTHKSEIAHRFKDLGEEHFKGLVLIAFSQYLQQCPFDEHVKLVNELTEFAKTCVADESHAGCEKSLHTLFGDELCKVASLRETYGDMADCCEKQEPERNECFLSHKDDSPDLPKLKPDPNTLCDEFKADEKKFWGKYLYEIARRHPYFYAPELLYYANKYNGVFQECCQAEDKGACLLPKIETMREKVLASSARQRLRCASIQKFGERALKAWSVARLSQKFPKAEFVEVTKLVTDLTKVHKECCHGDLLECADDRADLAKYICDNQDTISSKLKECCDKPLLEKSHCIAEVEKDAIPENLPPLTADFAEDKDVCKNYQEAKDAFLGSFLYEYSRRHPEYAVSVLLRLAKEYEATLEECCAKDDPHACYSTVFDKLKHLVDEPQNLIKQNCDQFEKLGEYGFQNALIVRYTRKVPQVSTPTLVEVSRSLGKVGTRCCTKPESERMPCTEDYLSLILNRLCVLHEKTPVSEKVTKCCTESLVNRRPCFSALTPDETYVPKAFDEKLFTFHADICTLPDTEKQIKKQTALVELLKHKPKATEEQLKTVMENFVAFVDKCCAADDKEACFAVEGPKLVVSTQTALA

As to `CC(C)c1nc2cc(Br)ccc2c(=O)o1`, the composite z-score in the assay with Albumin (Bos taurus) is 0.915; in [2], 0.0493; in assay [3] it was -0.0424; in assay [4], 0.738; in [5], 0.92; in assay [6], 0.0912. Moreover, the composite z-score in the assay on Sam68 (KHDRBS1) is 0.711; in assay [7] it was -0.552; in [8], 1.09. For the same compound, the composite Z-score in [1] is 0.19 (inactive).
Regarding `CN(C)CCCNC(=O)[C@@]1(C)c2ccccc2C(=O)N(Cc2ccc(OC(F)(F)F)cc2)[C@H]1c1ccc(CO)cc1`, the composite z-score with Albumin (Bos taurus) is 0.548; in assay [2], -0.139; in assay [3], -0.0357; in assay [4], 0.706; in assay [5], 1.83; in assay [6] it was 1.03. The composite z-score in the assay with Sam68 (KHDRBS1) was 0.0786; in [7] it was -0.616; in assay [8], -0.451. Besides, the composite Z-score in assay [1] was 0.0333 (inactive).
As for `O=C(NCC(O)CO)C1N=C(c2ccc(OCCCO)cc2)N(c2ccccc2)O1` (stereo not given), the composite z-score with Albumin (Bos taurus) was -0.138; in [2], -0.0996; in [3] it was 0.162; in [4], 0.821; in assay [5], 0.0043; in [6], 1.04. For the same compound, the composite z-score with Sam68 (KHDRBS1) was determined as 1; in assay [7], 0.157; in assay [8] it was 0.53. Further, the composite Z-score in [1] is -0.226 (inactive).
For `Cc1ccc(S[C@]2(C(=O)NC(C)C)CC(=O)N(C3CCCCC3)[C@@H]2c2ccc(CO)cc2I)cc1`, the composite z-score is 0.529 in the assay with Albumin (Bos taurus); 0.0488 in assay [2]; -0.0727 in assay [3]; 0.645 in assay [4]; 2.6 in [5]; 0.487 in assay [6]. Further, the composite z-score in the assay with Sam68 (KHDRBS1) was 1.28; in assay [7], -0.325; in assay [8], 1.11. Also, the composite Z-score in assay [1] is 0.339 (inactive).
Regarding `CC1CC/C=C\[C@H]2OC34C=CCN(Cc5ccccc5)C(=O)[C@H]3N(CCCCCCO)C(=O)[C@@H]4C2C(=O)O1` (stereo not given in full), the composite z-score is 0.434 in the assay with Albumin (Bos taurus); -0.383 in [2]; -0.133 in [3]; 0.895 in assay [4]; 0.42 in [5]; 0.718 in [6]. The composite z-score in the assay with Sam68 (KHDRBS1) is -0.957; in assay [7] it was -0.993; in assay [8], -1.45. Also, in [1], the composite Z-score is -0.213 (inactive).
`CC1CC/C=C\[C@H]2OC34C=CCN(CCN5CCOCC5)C(=O)[C@H]3N(CCCO)C(=O)[C@@H]4C2C(=O)O1` (stereo not given in full): the composite z-score in the assay with Albumin (Bos taurus) was -1.3; in assay [2] it was -0.068; in assay [3] it was -0.164; in assay [4] it was 0.91; in assay [5] it was -0.531; in assay [6], 0.305. Moreover, the composite z-score was 0.0414 in the assay on Sam68 (KHDRBS1), -0.727 in assay [7] and -0.187 in assay [8]. The composite Z-score in assay [1] is 0.0485 (inactive).
Regarding `CN(C)C(=O)[C@@]1(Cc2ccccc2CN=[N+]=[N-])COC(c2ccc(OCCCO)cc2)=N1`, the composite z-score with Albumin (Bos taurus) is 0.819; in assay [2], -0.0048; in assay [3], -0.156; in assay [4], 0.572; in assay [5] it was 1.78; in assay [6], -0.0884. Moreover, the figures for the composite z-score (in the assay on Sam68 (KHDRBS1); in [7]; in [8]) were 0.0673, -0.781 and 1.04, respectively. Further, in [1], the composite Z-score was -0.0705 (inactive).
With `O=C(NCc1ccc(F)cc1)[C@H]1C[C@H]2C(=O)N3CCC[C@H]3C(=O)N2[C@H]1c1ccc(O)cc1`, the composite z-score with Albumin (Bos taurus) is -1.3; in assay [2], -0.303; in assay [3] it was -0.198; in [4], -0.0109; in [5] it was -0.136; in [6], 1.09. For the same compound, the results for the composite z-score (in the assay on Sam68 (KHDRBS1); in assay [7]; in [8]) were -0.732, 0.857 and 0.72, respectively. In addition, the composite Z-score in assay [1] was 0.081 (inactive).
Take `CCOC(=O)c1cn(C[C@H](Cc2ccccc2)NC(=O)N[C@H](CO)CCc2oc(C(C)=O)c(C(=O)OC)c2C(=O)OC)nn1`: the composite z-score with Albumin (Bos taurus) was 0.576; in [2], 0.269; in assay [3], -0.123; in assay [4] it was 0.443; in assay [5], 1.57; in assay [6] it was 0.131. The composite z-score with Sam68 (KHDRBS1) amounted to 1.3; in [7], 1.17; in assay [8] it was 0.883. Besides, the composite Z-score in assay [1] is 0.511 (inactive).
For `CC(C)N1C(=O)c2ccccc2[C@@H](C(=O)NCC(F)(F)F)[C@@H]1c1ccc(CO)cc1`, the composite z-score was -0.826 in the assay with Albumin (Bos taurus); -0.1 in assay [2]; -0.07 in [3]; 0.587 in [4]; 0.425 in [5]; -0.282 in [6]. Also, the figures for the composite z-score (in the assay with Sam68 (KHDRBS1); in assay [7]; in assay [8]) were -0.28, -0.474 and 0.104, respectively. In addition, in [1], the composite Z-score is 0.492 (inactive).
Turning to `COc1ccc([Si](C)(C)[C@H]2[C@H](CCO)O[C@@]3(C(=O)N(Cc4cccc(N(C=O)c5ccccc5)c4)c4ccccc43)[C@@H]2C)cc1`, the composite z-score was 0.291 in the assay with Albumin (Bos taurus); 0.059 in [2]; -0.102 in assay [3]; 0.467 in assay [4]; 1.28 in [5]; 0.677 in assay [6]. Further, the composite z-score was 1.28 in the assay on Sam68 (KHDRBS1), 0.293 in assay [7] and 1.15 in assay [8]. In addition, in assay [1], the composite Z-score was -0.313 (inactive).
For `CCOC(=O)C1=CC[C@@H](c2ccccc2)N(S(=O)(=O)c2ccc(C)cc2)[C@H]1c1ccccc1I`, the composite z-score is 0.856 with Albumin (Bos taurus); 1.02 in assay [2]; -0.0226 in assay [3]; 0.649 in assay [4]; 0.842 in assay [5]; 0.748 in assay [6]. In addition, the results for the composite z-score (in the assay with Sam68 (KHDRBS1); in [7]; in assay [8]) were 0.875, -0.131 and 1.01, respectively. Moreover, the composite Z-score in [1] was 0.008 (inactive).
For the compound `[N-]=[N+]=Nc1ccccc1C[C@]1(C(=O)N2CCOCC2)N=C(c2ccc(OCCCO)cc2)O[C@H]1c1ccccc1N=[N+]=[N-]`, the composite z-score is 0.832 with Albumin (Bos taurus); 0.472 in [2]; -0.14 in assay [3]; 0.648 in [4]; 3.09 in [5]; 0.654 in assay [6]. Also, the results for the composite z-score (with Sam68 (KHDRBS1); in assay [7]; in assay [8]) were 1.28, 0.86 and 1.15, respectively. In addition, in assay [1], the composite Z-score was 0.317 (inactive).
Take `COC(=O)[C@@]1(Cc2ccc(OC)cc2)[C@H]2c3cc(C(=O)N4CCCC4)n(Cc4ccc(Cl)c(C(F)(F)F)c4)c3C[C@H]2CN1C(=O)c1ccccc1`: the composite z-score with Albumin (Bos taurus) came out at 1.05; in assay [2], 0.322; in assay [3], 0.162; in assay [4] it was 0.696; in [5] it was 3.2; in assay [6], 1.16. Also, the composite z-score was 1.29 in the assay with Sam68 (KHDRBS1), -0.754 in assay [7] and 1.2 in assay [8]. The composite Z-score in [1] was 0.0685 (inactive).
Take `COc1ccc(C(O)C2C=CC3C(=O)N(c4ccccc4)C(=O)C3N2Nc2ccc([N+](=O)[O-])cc2)c2ccccc12` (stereo not given): the composite z-score with Albumin (Bos taurus) came to 0.941; in [2] it was 0.155; in assay [3], 0.0702; in assay [4], 0.575; in [5], 2.5; in assay [6], 1.44. Also, the composite z-score was determined as 1.3 in the assay on Sam68 (KHDRBS1), 0.308 in assay [7] and 1.22 in [8]. Besides, the composite Z-score in [1] was 0.372 (inactive).
